Inconclusive results are not listed. Where a call stands in place of a potency, no number is given. Active and inactive are the calls of the source. Calls come from the whole dose curve; as a rule, active = well fitted curve in the direction sought with a large enough effect; inconclusive = small, poorly fitted or top-dose-only effect, or another doubt; inactive = no such curve, though single readings can be large; an effect the other way counts as inactive or inconclusive.
Columns and labels:
[1] = qHTS of pediatric cancer cell lines to identify multiple opportunities for drug repurposing: Confirmatory screen for NB1643 cells (AID 1347109); note: nearly all actives have a fitted effect of over 45% in size; note: potency is the fitted concentration of half-maximal effect
Source text: Drug repurposing or repositioning has been offered as a strategy for drug development in oncology programs. This approach has special potential for childhood cancers and other rare or orphan diseases, where the expected return on new drug development has been a disincentive to pharmaceuticals.
In this project we exploit the poly-pharmacology of drugs to discover new indications via phenotypic screening of a panel of 19 well-characterized cell lines derived from solid tumors seen in children and adolescents. The goal is to identify approved drugs with previously unrecognized anticancer properties that has the potential to reveal new mechanisms and biological processes involved in carcinogenesis or drug resistance. We employed a titration-based paradigm (quantitative high-throughput screening or qHTS), where all compounds were tested at multiple concentrations for their effect on cell viability. Concentration-response curves (CRCs) were derived directly from the primary screen, and both potency and efficacy values were used to identify compounds with robust bioactivity profiles. We screened the NIH Chemical Genomics Center (NCGC) Pharmaceutical Collection (NPC) and Mechanism Interrogation Plate (MIPE) small molecule collections of approved and investigational compounds against these cell lines; and measured metabolically active cells after 48 hours of compound treatment as a proxy for cell viability.
Assay Submitter: Nathalia J. Martinez, National Center for Advancing Translational Sciences, National Institutes of Health, Rockville, MD, USA; email: natalia.martinez@nih.gov
[1] Shen, M et al. Quantitative high-throughput phenotypic screening of pediatric cancer cell lines identifies multiple opportunities for drug repurposing. Oncotarget 2017 Dec 19;9(4):4758-4772. PMID 29435139.
The cells were obtained from University of North Carolina (UNC), Pediatric Preclinical Testing Program (PPT), and Coriell Institute (CI).
qHTS cell viability assay:
Cells were assayed in growth media at a density of 500-1,000 cells/well. Five microliters of cells were dispensed into 1,536-well, white, solid-bottom, TC-treated plates (Greiner Bio One) using a multidrop dispenser and incubated at 37 degrees C, 5% CO2, under a humidified atmosphere for 5 hours. Twenty-three nanoliters of compounds and controls (neutral control DMSO or positive control bortezomib at final concentration of 2.3 µM) were subsequently transferred by Kalypsys pintool. […] After a 15 min incubation at room temperature, samples were analyzed for luminescence intensity using a ViewLux High-throughput CCD imager equipped with clear filters.

[2] = qHTS of pediatric cancer cell lines to identify multiple opportunities for drug repurposing: Confirmatory screen for A673 cells (AID 1347110); note: nearly all actives have a fitted effect of over 65% in size; note: potency is the fitted concentration of half-maximal effect
Method in brief: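 A673 cells seeded at 500-1,000 cells/well, rested 5 h, then dosed; primary MIPE 11-point (0.78 nM to 46 µM), NPC (0.59 nM to 46 µM); confirmatory 11-point. CellTiter-Glo luminescence after 48 h.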

[3] = qHTS of pediatric cancer cell lines to identify multiple opportunities for drug repurposing: Confirmatory screen for BT-12 cells (AID 1347112); note: nearly all actives have a fitted effect of over 55% in size
Method in brief: (§1)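 Viability after 48 h compound treatment at 37C, 500-1,000 cells/well, read as ATP luminescence with CellTiter-Glo. Primary screens used 11-point (MIPE, 0.78 nM-46 µM) or 8-point (NPC, 0.59 nM-46 µM) final concentrations; follow-up screens used 11-point dilutions.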

[4] = qHTS of pediatric cancer cell lines to identify multiple opportunities for drug repurposing: Confirmatory screen for DAOY cells (AID 1347114); note: nearly all actives have a fitted effect of over 65% in size
Method in brief: (§2)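 Viability measured as metabolically active cells via CellTiter-Glo luminescence following 48 hours of compound exposure, 11-point dilutions in confirmatory testing. 500-1,000 cells/well plated 5 hours before dosing; controls were DMSO and 2.3 µM bortezomib.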

[5] = qHTS of pediatric cancer cell lines to identify multiple opportunities for drug repurposing: Confirmatory screen for NB-EBc1 cells (AID 1347115); note: nearly all actives have a fitted effect of over 45% in size
Method in brief: as §1

[6] = qHTS of pediatric cancer cell lines to identify multiple opportunities for drug repurposing: Confirmatory screen for BT-37 cells (AID 1347117); note: nearly all actives have a fitted effect of over 55% in size; note: potency is the fitted concentration of half-maximal effect
Method in brief: as §1

[7] = qHTS of pediatric cancer cell lines to identify multiple opportunities for drug repurposing: Confirmatory screen for SK-N-MC cells (AID 1347111); settings: SK-N-MC cell viability;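 note: potency is the fitted concentration of half-maximal effect; cells exposed to compound for 48 h before the readout; nearly all actives have a fitted effect of over 70% in size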
Method in brief: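 SK-N-MC cells at 500-1,000 cells/well in growth media were pre-incubated 5 h, then exposed to compounds at 11-point dilutions for 48 h at 37 degrees C, 5% CO2. Viability was read as CellTiter-Glo luminescence.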

[8] = qHTS of pediatric cancer cell lines to identify multiple opportunities for drug repurposing: Confirmatory screen for LAN-5 cells (AID 1347113); note: nearly all actives have a fitted effect of over 65% in size; note: potency is the fitted concentration of half-maximal effect
Method in brief: as §1

[9] = qHTS of pediatric cancer cell lines to identify multiple opportunities for drug repurposing: Confirmatory screen for TC32 cells (AID 1347118); settings: TC32 Ewing sarcoma cells viability qHTS; note: potency is the fitted concentration of half-maximal effect; nearly all actives have a fitted effect of over 65% in size
Method in brief: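 Luminescent CellTiter-Glo read-out of metabolically active TC32 cells after 48 h compound exposure. Primary: MIPE 11-point, 0.78 nM–46 µM; NPC 8-point, 0.59 nM–46 µM. Confirmatory: 11-point dilutions.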

[10] = qHTS of pediatric cancer cell lines to identify multiple opportunities for drug repurposing: Confirmatory screen for SJ-GBM2 cells (AID 1347116); note: nearly all actives have a fitted effect of over 60% in size
Method in brief: as §2

| SMILES | Potency [1] | Potency [2] | outcome [3] | outcome [4] | outcome [5] | Potency [6] | Potency [7] | Potency [8] | Potency [9] | outcome [10] |
| --- | --- | --- | --- | --- | --- | --- | --- | --- | --- | --- |
| COc1cc(C(=O)NCCCCCC(=O)O)cc(OC)c1OC | inactive | inactive | inactive | inactive | inactive | inactive |  |  |  |  |
| CC(=O)OCC(=O)[C@@]1(O)CC[C@H]2[C@@H]3CCC4=CC(=O)C=C[C@]4(C)[C@@]3(F)[C@@H](O)C[C@@]21C | 10.4 µM (active) |  |  | inactive |  | 16.5 µM (active) | 16.5 µM (active) | 14.7 µM (active) | 14.7 µM (active) |  |
| O=C(Cn1ccnc1[N+](=O)[O-])NCc1ccccc1 | inactive | 1.17 µM (active) | inactive | inactive | inactive | inactive | 2.93 µM (active) | inactive | 1.85 µM (active) |  |
| CC(=O)[C@@]1(O)CC[C@H]2[C@@H]3C[C@H](C)C4=CC(=O)C=C[C@]4(C)[C@@]3(F)[C@@H](O)C[C@@]21C | inactive | inactive | inactive | inactive | inactive | inactive | 23.3 µM (active) | inactive | 2.93 µM (active) | inactive |
